# Measurements taken from paper PMC4336329 (PLoS ONE, 2015).
# Screen size: about 310,000 compounds; about 14,000 (4.5%) showed an effect of 50% or more. The effect is printed as a negative number. The sample holds strong results, similar compounds and a random draw of the others, so the mix is not that of the screen.
# Biological target: human ether-à-go-go-related gene (hERG) potassium channel (human, UniProt Q12809)
# Assay: primary screen, population patch clamp on CHO cells stably expressing hERG; higher = less effect of the substance
# 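Also: peak tail current of the secondary pulse compared with the same well before compound.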
# human ether-à-go-go-related gene (hERG) potassium channel, sequence (Q12809 whole entry, looked up): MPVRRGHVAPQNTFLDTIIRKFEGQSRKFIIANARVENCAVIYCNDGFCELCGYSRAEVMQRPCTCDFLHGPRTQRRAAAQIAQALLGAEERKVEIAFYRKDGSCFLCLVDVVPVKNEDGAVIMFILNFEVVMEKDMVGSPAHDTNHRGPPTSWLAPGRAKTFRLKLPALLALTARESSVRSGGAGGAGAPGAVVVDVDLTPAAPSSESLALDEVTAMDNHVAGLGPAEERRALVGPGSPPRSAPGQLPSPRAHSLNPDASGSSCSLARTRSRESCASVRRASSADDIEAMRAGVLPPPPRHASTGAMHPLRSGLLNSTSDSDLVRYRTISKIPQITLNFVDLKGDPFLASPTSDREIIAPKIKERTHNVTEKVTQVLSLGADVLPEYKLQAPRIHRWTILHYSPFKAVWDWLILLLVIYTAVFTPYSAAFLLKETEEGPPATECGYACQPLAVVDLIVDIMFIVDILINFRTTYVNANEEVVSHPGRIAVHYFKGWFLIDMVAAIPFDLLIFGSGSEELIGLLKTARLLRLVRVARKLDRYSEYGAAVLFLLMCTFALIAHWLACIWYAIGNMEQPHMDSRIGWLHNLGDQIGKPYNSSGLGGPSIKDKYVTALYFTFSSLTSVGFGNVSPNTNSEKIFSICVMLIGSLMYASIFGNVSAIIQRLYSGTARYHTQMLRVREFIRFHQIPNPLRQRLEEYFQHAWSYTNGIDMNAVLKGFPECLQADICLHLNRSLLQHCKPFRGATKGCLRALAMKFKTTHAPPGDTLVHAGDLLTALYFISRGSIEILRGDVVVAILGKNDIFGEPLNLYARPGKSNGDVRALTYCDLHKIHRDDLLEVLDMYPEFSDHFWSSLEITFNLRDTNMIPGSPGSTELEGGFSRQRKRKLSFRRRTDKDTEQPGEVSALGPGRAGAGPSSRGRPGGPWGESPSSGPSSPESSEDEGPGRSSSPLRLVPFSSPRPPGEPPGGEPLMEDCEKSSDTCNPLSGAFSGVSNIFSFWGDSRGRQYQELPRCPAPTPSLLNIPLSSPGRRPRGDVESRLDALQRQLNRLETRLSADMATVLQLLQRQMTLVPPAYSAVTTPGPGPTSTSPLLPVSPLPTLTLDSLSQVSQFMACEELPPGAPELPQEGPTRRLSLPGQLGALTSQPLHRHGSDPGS
row,SMILES,"hERG current change (%, negative = inhibition) at 10uM [%]"
1,Brc1cc2c(cc1Br)OCCOCCOCCO2,-11.5
2,Cc1nc(-c2ccccc2)sc1C(=O)CSc1ccc(F)cc1,-7.92
3,COc1ccc(NC(=O)COC(=O)c2cc(Cl)ccc2O)cc1S(=O)(=O)N1CCCCC1,10.5
4,O=C(CCS(=O)(=O)c1cccc2nonc12)N1CCOCC1,14.6
5,CC(CC(=O)N1CCN(c2ccccc2)CC1)S(=O)(=O)c1ccc2c(c1)NC(=O)CO2 (stereo not shown),-20.1
6,CC(CC(=O)Nc1ccc(F)cc1F)S(=O)(=O)c1ccc2c(c1)NC(=O)CO2 (stereo not shown),-9
7,Cc1nnc(SCC(=O)NC(=O)NCc2ccco2)n1Cc1ccccc1,-6.26
8,COc1ccc(OC)c(S(=O)(=O)Nc2c(NC3CCCCC3)c3ccccc3oc2=O)c1,-54.1
9,COc1ccc(OCC(=O)Nc2ccccc2O)cc1,-12.5
10,Cc1nc(N2CCN(c3ccccn3)CC2)c2c(C)c(C(=O)Nc3ccc(Br)cc3C)sc2n1,11.6
11,CN1CCN(c2ccc(C(=O)c3ccc(Br)cc3)cc2[N+](=O)[O-])CC1,-72.1
12,O=C1C=C(c2cccc3c2oc2ccccc23)CCC1,-2.35
13,O=C(NCC1CCCO1)c1cnn2c(C(F)F)cc(C3CC3)nc12 (stereo not shown),-2.7
14,COc1ccc(C2C(C#N)=C(C)NC3=C2S(=O)(=O)c2ccccc23)cc1 (stereo not shown),-38.6
15,Fc1ccc2nc(C3CCN(Cc4nc(CC5CC5)no4)CC3)[nH]c2c1,-51.9
16,Cc1cccn2c(=O)nc(SCC(=O)NCc3ccc4c(c3)OCO4)nc12,-27.1
17,CCOC(=O)c1[nH]c2ccc(OC)cc2c1N=CN(C)C,-7.13
18,O=C1OCC(CO)(CO)N=C1NNc1ccc(Cl)c(Cl)c1,8.16
19,O=C(NC1CC2CCCC(C1)N2Cc1ccccc1)c1cccc(F)c1 (stereo not shown),-56.8
20,O=C1C(C2=NC(c3ccccn3)C3C(=O)N(c4ccc(Cl)cc4Cl)C(=O)C23)=C(O)c2ccccc21 (stereo not shown),-4.11
21,CCOc1ccccc1C(=O)NC1CC2CCCC(C1)N2Cc1ccc(C)cc1 (stereo not shown),-65.2
22,CCC1CCCCN1C(=O)CCn1c(=O)oc2ccccc21 (stereo not shown),-17.7
23,O=C(NCCN1CCN(C(=O)c2ccc([N+](=O)[O-])cc2)CC1)C(=O)Nc1ccc(F)cc1,-76.8
24,COc1ccc(-c2ccc(N(C)C)cc2)cc1[C@H]1[C@H]2C=CC[C@@H](C)[C@@H]2C(=O)N1Cc1ccccc1,10.1
25,CC(C)COc1ccc(CNC(=S)Nc2ccccc2)cc1Cl,8.6
26,CCOc1ccc(C(=O)N2CCN(c3ccccc3)CC2)cc1,-36.3
27,O=C(Nc1ccccc1)N1CCN(CCc2ccccc2)CC1,-14.5
28,Br.C=CCn1c(=N)n(CC(=O)c2ccccc2)c2ccccc21,-23.9

row,SMILES,"hERG current change (%, negative = inhibition) at 10uM [%]"
1,CNC(=S)N1CCN(c2ccc([N+](=O)[O-])cc2)CC1,-65.1
2,O=C1c2ccccc2C(=O)N1CC(O)COCc1ccccc1 (stereo not shown),19.4
3,O=C(CCCN1C(=O)c2ccccc2C1=O)NCCCN1CCOCC1,20.3
4,Cc1ccccc1-n1cc(CNCc2c(C(=O)N(C)C)nc3ccc(Cl)cn23)cn1,-7.4
5,C[C@@H](C(=O)NCC1CC1)[C@H]1C[C@]1(C)[C@H](NC(=O)OCc1ccccc1)c1ccccc1,-7.08
6,CCOc1ccc(NC(=O)c2ccc3[nH]c(=O)c(=O)[nH]c3c2)cc1,16.8
7,CC1CN(S(=O)(=O)c2cccc(C(=O)NCCCn3ccnc3)c2)CC(C)O1.Cl (stereo not shown),6.18
8,Cc1ccc(C(=O)N2CCN(C(=O)N3CCOCC3)CC2)cc1,-5.64
9,CC(=O)c1cccc(NC(=O)COC(=O)c2ccccc2C)c1,-14.4
10,CCS(=O)(=O)N1CCN(c2ccc([N+](=O)[O-])c(NCc3cccnc3)c2)CC1,-49.1
11,NC(=O)CN1C(=O)C(=O)N(Cc2ccccc2Cl)C1=O,8.45
12,CCC(CC)C(=O)c1c[nH]c(C(=O)O)c1,19.6
13,Cc1ccc(-c2cnc(NC(=O)CCC(=O)N3CCCCC3)n2C)cc1,-6.45
14,CC(C)CC(=O)Nc1ccccc1Oc1ccccc1,-2.96
15,Cc1nccn1CC(=O)N/N=C/c1cc(Br)cs1,6.58
16,Cc1ccc(NC(=O)CCl)c(C)c1,21.6
17,CC(C)(C)c1cc(Cl)ccc1OCCOCCN1CCCC1.O=C(O)C(=O)O,-45.8
18,O=S(=O)(c1ccc(Cl)s1)N1CCc2ccccc2C1,7.13
19,CC(C)Cn1c(N)c(C(=O)COC(=O)Cc2cccs2)c(=O)n(C)c1=O,-51.7
20,O=C(c1ccccc1Cl)N1CCN(Cc2ccc3c(c2)OCO3)CC1,-21.1
21,COc1cc2[nH]c(C(=O)N3CCN(c4ccc(F)cc4)CC3)cc2c(OC)c1OC,17.9
22,N#CCCN1CCN(S(=O)(=O)c2ccc(C#N)cc2)CC1,-10.6
23,Cl.NC1=NC2(CCCCC2)N(c2cccc(Cl)c2)C(N)=N1,27.9
24,CCCCc1c(O)nc(SCC(=O)NCCc2ccc(OC)c(OC)c2)[nH]c1=O,-0.0252
25,CCc1ccccc1N(C(C)=O)c1nc(CCl)cs1,6.77
26,COc1ccc(/C(O)=C2/C(=O)C(=O)N(CC3CCCO3)C2c2ccc(OC)c(OC)c2)cc1 (stereo not shown),1.45
27,COc1ccc(Br)cc1CNCC1CCCO1 (stereo not shown),5.7
